“And” between values parts separate entries of the source, which are not always exact repeats. Equal values may be shown once. Records with an inconclusive call do not appear. A call without a number means that no potency is given here. The source made the active and inactive calls. Unless noted, calls come from the whole dose curve; as a rule, active = well fitted curve in the direction sought with a large enough effect in the repeat runs; inconclusive = weak or mixed curves; inactive = no such curve, though single readings can be large; an effect the other way counts as inactive or inconclusive.
Assays:
[1] = qHTS assay for small molecule agonists of the p53 signaling pathway (AID 651631; calls by dose curve; note: nearly all actives have a fitted effect of over 15% in size; note: potency is the fitted concentration of half-maximal effect)
Outline: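 HCT-116 p53RE-bla reporter line, 16 h compound treatment at 37 °C, then fluorescence after 2 h with B/G FRET substrate.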

[2] = qHTS assay for small molecules that induce genotoxicity in human embryonic kidney cells expressing luciferase-tagged ATAD5 (AID 651632); note: nearly all actives have a fitted effect of over 15% in size
Outline: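 Genotoxicity read-out via ATAD5-luciferase: HEK293T cells, 16 hr compound incubation at 37C, Amplite detection.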

[3] = qHTS assay for small molecule agonists of the p53 signaling pathway - cell viability (AID 651633; calls by dose curve;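 note: p53RE-bla HCT reporter cells with a stable beta-lactamase p53 reporter; series mostly up to about 83 µM; nearly all actives have a fitted effect of over 30% in size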)
Outline: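 Viability counter-read: CellTiter-Glo luminescence (30 min, room temperature) in the same p53RE-bla plates. These plates had been exposed to compounds for 16 h at 37 C.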

[4] = qHTS assay for small molecules that induce genotoxicity in human embryonic kidney cells expressing luciferase-tagged ATAD5 - cell viability (AID 651634; calls by dose curve; note: nearly all actives have a fitted effect of over 25% in size)
Outline: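 Live-cell protease activity (CellTiter-Fluor, fluorescence) indicates viability. HEK293T cells with luciferase-tagged ATAD5; 15.5 hr compound treatment at 37C.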

[5] = qHTS assay for small molecule disruptors of the mitochondrial membrane potential - cell viability (AID 720634; calls by dose curve;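 note: human HepG2 liver cancer cells; series mostly up to about 83 µM; nearly all actives have a fitted effect of over 20% in size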)
Outline: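 Human hepatoma HepG2 cells were treated for 1 hr with test chemicals, then given m-MPI dye and CellTiter-Glo. Cell viability reflects luminescence proportional to cellular ATP.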

[6] = qHTS assay for small molecule disruptors of the mitochondrial membrane potential (AID 720635)
Outline: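 Mitochondrial membrane potential tracked with Mito-MPS dye, red aggregates (ex 540/em 590 nm) against green monomers (ex 490/em 535 nm). Compound treatment 1 hr at 37C, dye 30 min in HepG2.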

[7] = qHTS assay to test for compound auto fluorescence at 590 nm (red) in HepG2 cells (AID 720674)
Outline: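 Red autofluorescence (Ex/Em 540/590 nm, Rose Bengal sodium equivalents) was measured in HepG2 cells, 2,000 per well in MEM plus 10% FBS, plated overnight at 37 C. Readings were taken 1 hr after adding 23 nL compound or DMSO, at 37 C and 5% CO2.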

[8] = qHTS assay to test for compound auto fluorescence at 535 nm (green) in HepG2 cells (AID 720675)
[9] = qHTS assay to test for compound auto fluorescence at 460 nm (blue) in HEK293 cells (AID 720678)
Outline: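 Intrinsic compound fluorescence is recorded in live HEK293 cultures after overnight incubation at 37C, 5% CO2, using excitation 405 nm and emission 460 nm. Values are referenced to triamterene.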

[10] = qHTS assay to test for compound auto fluorescence at 590 nm (red) in HEK293 cells (AID 720679)
Outline: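 Red autofluorescence, HEK293 cells: 2,000 cells/well; attach 4-5 hr 37C; add 23 nL cpd or DMSO; incubate o/n 37C 5% CO2; read Ex540/Em590; Rose Bengal sodium reference.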

[11] = qHTS assay to test for compound auto fluorescence at 535 nm (green) in HEK293 cells (AID 720680)
[12] = qHTS assay to test for compound auto fluorescence at 460 nm (blue) in HEK293 cell free culture (AID 720681)
Outline: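 Blue fluorescence (Ex 405/Em 460 nm, triamterene-equivalent) was read immediately after pin transfer of compound or DMSO into medium (DMEM, 10% FBS) without cells.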

[13] = qHTS assay to test for compound auto fluorescence at 535 nm (green) in HEK293 cell free culture (AID 720682)
Outline: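 Steps: dispense DMEM/10% FBS into empty wells; pin in compound or DMSO; measure fluorescence at 485/535 nm. Values are fluorescein equivalents.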

[14] = qHTS assay to test for compound auto fluorescence at 590 nm (red) in HEK293 cell free culture (AID 720683)
Outline: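 Red-channel autofluorescence of compounds in culture medium (DMEM, 10% FBS), no cells, measured at 540/590 nm. Rose Bengal sodium is the reference fluorophore for equivalence.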

[15] = qHTS assay to test for compound auto fluorescence at 590 nm (red) in HepG2 cell free culture (AID 720684)
Outline: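 Plate contents were MEM with 10% FBS plus test compound or DMSO, no cells. Fluorescence was recorded with 540 nm excitation and 590 nm emission.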

[16] = qHTS assay to test for compound auto fluorescence at 460 nm (blue) in HepG2 cell free culture (AID 720685)
Outline: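 Compound (23 nL) or DMSO pinned into cell-free MEM with 10% FBS; blue fluorescence read at 405/460 nm excitation/emission, expressed as auto-fluorescence equivalency to triamterene.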

[17] = qHTS assay to test for compound auto fluorescence at 535 nm (green) in HepG2 cell free culture (AID 720686)
[18] = qHTS assay to test for compound auto fluorescence at 460 nm (blue) in HepG2 cells (AID 720687)
Outline: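 Blue-channel autofluorescence (Ex/Em 405/460 nm, triamterene-equivalent) was measured after 1 hr compound exposure at 37 C, 5% CO2. Cells were HepG2, plated overnight at 37 C in MEM plus 10% FBS.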

[19] = target: Glucocorticoid receptor (Homo sapiens) (UniProt P04150); test: qHTS assay to identify small molecule agonists of the glucocorticoid receptor (GR) signaling pathway (AID 720691; active = well fitted activation curve with a large enough effect in the signal ratio in the repeat runs, not every such curve was filed as active; the % refers to the signal ratio)
Chain of Glucocorticoid receptor (Homo sapiens) (P04150 whole entry, looked up): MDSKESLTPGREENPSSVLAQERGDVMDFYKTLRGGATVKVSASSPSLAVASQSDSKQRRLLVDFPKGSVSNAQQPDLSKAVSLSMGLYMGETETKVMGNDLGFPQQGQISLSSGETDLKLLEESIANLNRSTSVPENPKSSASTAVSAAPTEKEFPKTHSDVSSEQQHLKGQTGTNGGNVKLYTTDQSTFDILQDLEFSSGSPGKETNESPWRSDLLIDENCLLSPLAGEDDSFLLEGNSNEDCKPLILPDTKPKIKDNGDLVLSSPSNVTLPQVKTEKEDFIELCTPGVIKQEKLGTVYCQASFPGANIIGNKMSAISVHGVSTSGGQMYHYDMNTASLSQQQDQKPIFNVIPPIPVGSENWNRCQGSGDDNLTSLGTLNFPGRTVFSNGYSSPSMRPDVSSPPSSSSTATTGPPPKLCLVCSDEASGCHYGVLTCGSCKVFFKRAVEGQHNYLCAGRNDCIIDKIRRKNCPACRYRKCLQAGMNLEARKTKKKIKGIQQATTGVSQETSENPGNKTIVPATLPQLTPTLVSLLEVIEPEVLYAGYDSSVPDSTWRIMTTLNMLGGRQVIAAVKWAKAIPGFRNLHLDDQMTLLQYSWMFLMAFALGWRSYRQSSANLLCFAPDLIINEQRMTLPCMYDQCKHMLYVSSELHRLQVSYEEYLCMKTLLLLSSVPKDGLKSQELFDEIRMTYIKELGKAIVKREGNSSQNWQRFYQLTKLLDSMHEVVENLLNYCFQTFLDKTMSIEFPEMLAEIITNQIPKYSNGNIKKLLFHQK
Outline: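 Beta-lactamase reporter activity, read as fluorescence intensity, was measured in GR-bla HeLa cells exposed to compounds for 18 h at 37 C and then loaded with LiveBLAzer B/G FRET substrate for 2 h at room temperature.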

[20] = target: Glucocorticoid receptor (Homo sapiens) (UniProt P04150); test: qHTS assay to identify small molecule antagonists of the glucocorticoid receptor (GR) signaling pathway (AID 720692; active = well fitted inhibition curve with a large enough effect in the signal ratio in the repeat runs, not every such curve was filed as active; the % refers to the signal ratio)
Outline: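 Fluorescence from cleaved LiveBLAzer B/G FRET substrate reports GRE-driven beta-lactamase in HeLa cells; compounds are tested against 5 nM dexamethasone (final) over 18 h at 37 C, substrate incubation 2 h at room temperature.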

Compound | Potency [1] | Potency [2] | Potency [3] | Potency [4] | Potency [5] | Potency [6] | outcome [7] | outcome [8] | Potency [9] | outcome [10] | outcome [11] | Potency [12] | outcome [13] | outcome [14] | outcome [15] | Potency [16] | outcome [17] | Potency [18] | outcome [19] | Potency [20]
CC(=O)CC(=O)N(C)C | inactive | inactive | inactive | inactive | inactive | inactive | inactive | inactive | inactive | inactive | inactive | inactive | inactive | inactive | inactive | inactive | inactive | inactive | inactive | inactive
OB(O)O | inactive | inactive | inactive | inactive | inactive | inactive | inactive | inactive | inactive | inactive | inactive | – | inactive | inactive | inactive | inactive | inactive | inactive | inactive | inactive
CCCCC(=O)O | inactive | inactive | inactive | – | inactive | inactive | inactive | inactive | inactive | inactive | inactive | – | inactive | inactive | inactive | inactive | inactive | inactive | inactive | inactive
Cc1cc(CC(=O)O)n(C)c1C(=O)c1ccc(Cl)cc1 | inactive | – | inactive | inactive | inactive | inactive | inactive | inactive | inactive | inactive | inactive | inactive | inactive | inactive | inactive | inactive | inactive | inactive | inactive | inactive
Cc1cc(C)c(O)c(C)c1 | inactive | inactive | inactive | inactive | inactive | inactive | inactive | inactive | – | inactive | inactive | inactive | inactive | inactive | inactive | inactive | inactive | inactive | inactive | inactive
CCCCCCCCCCCCCC(=O)O | inactive | inactive | inactive | – | inactive | inactive | inactive | inactive | – | inactive | inactive | inactive | inactive | inactive | inactive | inactive | inactive | inactive | inactive | inactive
COCN(COC)c1nc(N(COC)COC)nc(N(COC)COC)n1 | inactive | – | inactive | inactive | inactive | inactive | inactive | inactive | inactive | inactive | inactive | inactive | inactive | inactive | inactive | inactive | inactive | inactive | inactive | inactive
CCCCCC(C)=O | inactive | inactive | inactive | inactive | inactive | inactive | inactive | inactive | inactive | inactive | inactive | inactive | inactive | inactive | inactive | inactive | inactive | inactive | inactive | inactive
O=[N+]([O-])c1ccccc1C(F)(F)F | inactive | inactive | inactive | inactive | inactive | inactive | inactive | inactive | inactive | inactive | inactive | inactive | inactive | inactive | inactive | inactive | inactive | inactive | – | –
NC(=O)c1ncn([C@@H]2O[C@H](CO)[C@@H](O)[C@H]2O)n1 | 13.3 µM (active) and 64.4 µM (active) | inactive | inactive | – | inactive | inactive | inactive | inactive | inactive | inactive | inactive | inactive | inactive | inactive | inactive | inactive | inactive | inactive | inactive | inactive
CC/C=C(\C(=O)N[C@@H]1C(=O)N2C(C(=O)OCOC(=O)C(C)(C)C)=C(COC(N)=O)CS[C@H]12)c1csc(N)n1 | inactive | inactive | inactive | inactive | inactive | inactive | inactive | inactive | inactive | inactive | inactive | inactive | inactive | inactive | inactive | inactive | inactive | inactive | inactive | inactive
CC(=O)c1nccs1 | inactive | inactive | inactive | – | inactive | inactive | inactive | inactive | inactive | inactive | inactive | – | inactive | inactive | inactive | inactive | inactive | inactive | inactive | inactive
CC(=O)OC(C)(C)C1CC=C(C)CC1 (stereo not drawn) | inactive | inactive | inactive | – | inactive | inactive | inactive | inactive | inactive | inactive | inactive | inactive | inactive | inactive | inactive | inactive | inactive | inactive | – | –
O=Cc1ccc(CO)o1 | inactive | inactive | inactive | inactive | inactive | inactive | inactive | inactive | inactive | inactive | inactive | inactive | inactive | inactive | inactive | inactive | inactive | inactive | inactive | inactive
CCc1cccc(CC)c1N | inactive | inactive | inactive | – | inactive | inactive | inactive | inactive | inactive | inactive | inactive | inactive | inactive | inactive | inactive | inactive | inactive | inactive | inactive | inactive

From PubChem BioAssay (Tox21)
